# Source: PubChem BioAssay (National Center for Advancing Translational Sciences (NCATS))
# A selection: hits, their analogues and other compounds. The true share with any hit is near 12%.
# BAZ2B block: inhibitors of human BAZ2B bromodomain; Q9UIF8; AlphaScreen BAZ2B-H3K14Ac peptide displacement; Potency, µM (doses to about 114 µM), without a hit: at the top dose activity change, negative = inhibition, usual class: inhibitors; hit rate 4.4% among 360,000; AID 504333; further: on the % scale 0 is the no-effect control and ±100 the full control effect; nearly all actives have a fitted effect of over 60% in size
#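 AlphaScreen luminescence quantifies BAZ2B engagement of H3K14Ac peptide; the protein and biotinylated peptide are both at 50 nM final, buffer PBS pH 7.4 with 0.01% Tween-20, all steps at room temperature.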
# L3MBTL1 block: blocks human L3MBTL1. Q9Y468. AlphaScreen L3MBTL1–H3K9me1 peptide binding. Potency, µM (top dose mostly 57.1 µM), for the others: at the highest dose activity, negative = inhibition, hits mostly inhibitors. hit rate 0.66% among 230,000. AID 485360; further: on the % scale 0 is the no-effect control and ±100 the full control effect; nearly all actives have a fitted effect of over 60% in size
# Target sequence (Q9Y468 whole entry, looked up): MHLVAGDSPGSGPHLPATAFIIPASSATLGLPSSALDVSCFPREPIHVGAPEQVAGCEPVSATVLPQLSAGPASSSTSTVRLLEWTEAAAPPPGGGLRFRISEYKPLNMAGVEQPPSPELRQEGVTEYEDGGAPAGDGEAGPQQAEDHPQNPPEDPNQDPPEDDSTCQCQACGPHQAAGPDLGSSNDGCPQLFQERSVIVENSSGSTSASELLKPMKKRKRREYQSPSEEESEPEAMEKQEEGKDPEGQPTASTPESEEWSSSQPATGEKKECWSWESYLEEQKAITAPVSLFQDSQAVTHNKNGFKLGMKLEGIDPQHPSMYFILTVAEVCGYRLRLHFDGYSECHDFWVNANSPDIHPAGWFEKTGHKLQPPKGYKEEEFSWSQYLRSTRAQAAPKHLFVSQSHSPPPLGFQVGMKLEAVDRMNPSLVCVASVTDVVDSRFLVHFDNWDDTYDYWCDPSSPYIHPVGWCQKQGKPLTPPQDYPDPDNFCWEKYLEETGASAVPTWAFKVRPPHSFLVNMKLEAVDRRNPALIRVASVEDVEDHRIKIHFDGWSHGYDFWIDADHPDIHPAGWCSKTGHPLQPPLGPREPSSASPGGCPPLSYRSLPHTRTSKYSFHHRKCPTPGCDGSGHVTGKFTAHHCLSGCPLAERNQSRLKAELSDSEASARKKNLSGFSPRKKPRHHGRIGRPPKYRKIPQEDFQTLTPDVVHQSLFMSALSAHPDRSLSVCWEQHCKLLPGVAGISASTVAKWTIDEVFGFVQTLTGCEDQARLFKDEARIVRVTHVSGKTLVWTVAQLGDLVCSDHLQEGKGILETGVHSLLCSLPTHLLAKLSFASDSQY
#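 Read-out is AlphaScreen signal from streptavidin donor and nickel chelate acceptor beads (10 ug/mL final each) bridging L3MBTL1 (50 nM) and biotinylated K9-monomethylated H3(1-15) peptide (75 nM), after 30 min compound exposure at room temperature.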
# JMJD2A Tudor: inhibitors of human JMJD2A Tudor domain. hit rate 4.4% among 390,000. Potency, µM (top dose mostly 114 µM), for inactives: at the highest dose activity change, negative = inhibition, usual class: inhibitors. AID 504339. AlphaScreen JMJD2A-Tudor / H3K4me3 peptide binding. O75164; further: on the % scale 0 is the no-effect control and ±100 the full control effect; nearly all actives have a fitted effect of over 50% in size
# HP1b binding inh: inhibitors of HP1-beta chromodomain binding to methylated histone tails. P83916. AlphaScreen HP1-beta / biotin-H3K9me3 peptide binding. Potency, µM (doses to about 114 µM), inactives show at the highest dose activity change, negative = inhibition, most hits filed as inhibitors. hit rate 0.56% among 390,000. AID 540317; further: nearly all actives have a fitted effect of over 70% in size
#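 AlphaScreen: HP1-beta (50 nM) preformed 30 min with biotin-H3(1-18)K9me3 peptide (50 nM) in PBS pH 7.4, 0.01% Tween-20. Compound added for 30 min at RT, then streptavidin donor/nickel chelate acceptor beads (10 ug/mL) for 30 min.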
# G9a block: blocks human histone lysine methyltransferase G9a; AID 504332; Q96KQ7; G9a H3K9 monomethylation, AlphaScreen, 2 h; hit rate 8.8% among 350,000; Potency, µM (top dose mostly 102 µM), inactives show top-dose activity, negative = inhibition, most hits filed as inhibitors; further: on the % scale 0 is the no-effect control and ±100 the full control effect; nearly all actives have a fitted effect of over 75% in size
#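 G9a (20 nM) was preincubated 15 min with compound, then reacted 2 h at room temperature with 500 nM biotin-H3K9 peptide and 20 µM SAM. Monomethyl-H3K9 detected by AlphaScreen using anti-H3K9me1 antibody.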
# Sfp PPTase inh: inhibitors of Bacillus subtilis Sfp phosphopantetheinyl transferase. Q9F4F7. Biochemical Sfp PPTase activity, qHTS. Potency, µM, for the others: largest response in the series, negative = inhibition, usual class: inhibitors. hit rate 3.5% among 310,000. AID 1490;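 further: the enzyme is Sfp with the accession as filed and its product quenches rhodamine fluorescence; 0% = enzyme reaction without inhibitor and -100% = no enzyme wells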
#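 After 15 min at room temperature with compound, 15 nM Sfp received 5 uM rhodamine-CoA plus 12.5 uM BHQ-2-ybbR (50 mM Hepes pH 7.6, 10 mM MgCl2). Rate came from the fluorescence difference over 30 min, ex 525/em 598 nm.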
# * hit, by the source's call; u = inconclusive; x = no result given; [ ] = dose if it differs, or a comment. The call rests on the fitted dose curve; in most records, active means well fitted curve in the direction sought with a large enough effect; inconclusive means small, poorly fitted or top-dose-only effect, or another doubt; inactive means no such curve, though single readings can be large; an effect the other way counts as inactive or inconclusive. Potency means the concentration at half of the fitted maximal effect.
SMILES,BAZ2B block,L3MBTL1 block,JMJD2A Tudor,HP1b binding inh,G9a block,Sfp PPTase inh
CCOc1ccccc1Nc1nnc(SCC(=O)NC(Cc2c[nH]c3ccccc23)C(=O)O)s1 (stereo unspecified),-31%,-9%,-29%,-9%,40µM*,8%
Cc1ccc(N2/C(=N/c3nc(C)cc(C)n3)NC(=O)CC2C(=O)O)cc1 (stereo unspecified),11%,x,1%,17%,-9%,13%
COC(=O)CCC(=O)c1oc2ccc(Br)cc2c1N,7%,4%,-5%,12%,-8%[59 µM],2%
Cc1ccc(Cl)cc1NC(=O)CN1C(=O)CCc2ccccc21,-12%,x,-5%,65%,14%[59 µM],x
O=C(NCc1ccco1)c1ccc(S(=O)(=O)N2CCOCC2)cc1,79µM*,35µM*,u,u,13µM*,20µM*
CCCCCOc1ccc(/C=C/C(=O)Nc2sc(C(C)=O)c(C)c2C(=O)OCC)cc1OC,-2%,x,-7%,46%,15%[59 µM],x
Nc1ccc(C(O)(C(F)(F)F)C(F)(F)F)cc1,-3%,x,u,13%,22%,6%
N/C(=N\OS(=O)(=O)c1ccc(Br)cc1)c1ccncc1,2%,1%,-27%,-38%,40µM*,17%
CCc1nnc(NC(=O)c2ccccc2NC(=O)C2CCN(C(=O)c3ccco3)CC2)s1,x,x,-17%,15%,x,x
CCOC(=O)C1=C(c2ccccc2)NC(N)=NC1c1ccc(OCc2ccc(Cl)cc2)c(OC)c1 (stereo unspecified),u,u,u,-17%[57 µM],-44%[59 µM],32µM*
COc1ccccc1/C=C/C=N/n1c(-c2ccc(Cl)cc2)n[nH]c1=S,u,38%,89µM*,u,x,35µM*
O=C(Nc1ccc(S(=O)(=O)Nc2nccs2)cc1)c1cccc(F)c1,-21%,x,-19%,-17%,-13%,7%
COCCCn1c(SCc2nnc(-c3ccccc3)o2)nc2sc3c(c2c1=O)CCC3,u,-2%,-22%,-2%,-4%,-11%
Cc1cccc(NNC(N)=S)c1C,-24%,-4%,-13%,28%,20µM*,40µM*
S=C(Nc1ccc(Oc2ccccc2)cc1)NC1CCCCCC1,-1%,-2%,-12%,-10%,45µM*,-7%
Cc1ccc2c(c1)c(CC(NC(=O)c1ccccc1Oc1ccccc1)C(=O)O)cn2C(=O)OCc1ccccc1 (stereo unspecified),x,x,x,x,x,-18%
Cc1ccc(C)c(NC(=O)CN2C(=O)CCc3ccccc32)c1,79µM*,x,u,-7%,u,x
CN(C)c1cc(-c2ccc(Br)cc2)oc(=O)c1Cl,u,-15%,-9%,15%,50µM*,-12%
CC1CCC(=O)N(CCOc2ccccc2)CC1 (stereo unspecified),8%,-1%,u,9%,-32%,3%
Nc1csnc1C(=O)O,u,5%,20µM*,14%,32µM*,-3%
CCCNC(=O)CN1CCN(c2ncc(NC(=O)c3ccc(Cl)cc3)cc2C(=O)O)CC1,50µM*,x,71µM*,-23%,u,x
CCOc1ccc(N(C(C)C(=O)NC2CCCCCC2)S(C)(=O)=O)cc1 (stereo unspecified),-2%,2%,-6%,-3%,14µM*,-21%
C=CCOc1ccc(/C=C2\SC(=S)N(C(C(=O)O)c3ccccc3)C2=O)cc1 (stereo unspecified),u,-5%,u,-21%,u,-9%
CCc1ccc(-n2nc(C)c3c(C)cc(=O)n(CC(=O)Nc4cc(C)ccc4C)c32)cc1,-5%,x,-8%,12%,u,x
COC(=O)c1ccc2c(=O)n(CCCCCC(=O)NCCc3ccccc3)c(=O)[nH]c2c1,-2%,x,-23%,39%,1%[59 µM],x
SMILES,BAZ2B block,L3MBTL1 block,JMJD2A Tudor,HP1b binding inh,G9a block,Sfp PPTase inh
Cc1ccc(S(=O)(=O)NN2C(=O)/C(=C/c3ccc(C(=O)O)cc3)SC2=S)cc1,-32%,x,u,17%,-5%,1%
Nc1cc(=O)[nH]c(SCC(=O)Nc2nc3ccc([N+](=O)[O-])cc3s2)n1,u,-16%,x,x,40µM*,-18%
Clc1cccc(Cl)c1CN1CCN(c2ncccn2)CC1,-5%,-3%,-2%,65%,x,-22%
C=C1c2cc(OC)ccc2NC(=O)N1CC,3%,-3%,-13%,31%,32µM*,19%
O=C(c1cccs1)N(Cc1ccccn1)Cc1ccco1,u,-4%,u,-4%,u,79µM*
CCOC(=O)CC(C)(C)/C(C)=N/Nc1ccc([N+](=O)[O-])cc1[N+](=O)[O-],7.1µM*,u,u,14µM*,8.9µM*,1%
CCOC(=O)/C(=N\Nc1cccc(Cl)c1)Sc1nnc(-c2ccc(OC)cc2)n1C,-9%,-12%,-15%,25%,8.9µM*,-4%
Cc1occc(=O)c1OC(=O)Nc1ccc(Cl)c(Cl)c1,-1%,11%,25µM*,5%,u,-15%
CN(C(=O)c1ccc2c(c1)N(Cc1ccccc1F)C(=O)c1ccccc1S2(=O)=O)C1CCCCC1,-19%,x,-20%,32%,-18%[59 µM],x
Clc1ccc(N2COC3c4cccc5cccc(c45)C32)cc1 (stereo unspecified),2%,14%,-8%,25%,-4%[59 µM],14%
CN(C)CC(=O)N1CCc2ccccc2C1,50µM*,x,11µM*,-33%,u,-13%
Cc1ccccc1C(=O)NCC(=O)NNC(=S)NC(=O)c1ccccc1C,-2%,6%,u,40%,10µM*,-18%
COc1ccc(/C=N/N=C2/NC(=O)C(CC(=O)O)S2)cc1OCc1ccccc1Cl (stereo unspecified),50µM*,u,u,-13%,-13%,12%
COc1ccc(NC(=O)c2ccc3c(=O)n4nc(Nc5ccccc5C)sc4nc3c2)cc1Cl,-3%,x,-1%,20%,u,x
OCC1(CO)COC2(CCCC2)N1,4%,x,16µM*,-6%,-5%[12.7 µM],2%
CCc1nc(N(CC)CC)c2oc3ccccc3c2n1,x,12%,9%,87%,2%[59 µM],-4%
O=[N+]([O-])c1ccc2c(c1)nc1n2CCN(c2ccccc2)C1,u,x,-26%,52%,13µM*,-9%
COc1ccc(-c2cc(C3CCN(Cc4cccc(C(F)(F)F)c4)CC3)[nH]n2)cc1,u,-3%,u,-5%,u,11%
O=C(Nc1cc(Cl)ccc1N1CCOCC1)c1ccc(Br)o1,u,x,-3%,22%,25µM*,-6%
